From PubChem BioAssay (EPA / NIEHS)
Activity calls are given as the source filed them. Rule for the calls: active = hit-call score of the fitted dose curve at least 0.9, where 1 is the maximum; inactive = score below 0.9.

Read-out: Alpha-fetoprotein (AFP) gene, AFP (gene 174)
Experiment: LTEA_HepaRG_AFP: Life Technologies and Expression Analysis (LTEA) Assay for Alpha-fetoprotein (AFP) gene using HepaRG (AID 2283472);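 for AC50: AFP transcript by TaqMan qRT-PCR normalized to ACTB GAPDH and POLR2A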
Settings: mRNA level, 48 h; actives raise or lower the signal
Method: It is a marker of Undifferentiated hepatocyte.Data from the assay component LTEA_HepaRG_AFP was analyzed into 1 endpoint. This assay endpoint, LTEA_HepaRG_AFP, was analyzed with bidirectional fitting relative to DMSO as the negative control and baseline of activity. Using a type of inducible reporter, measures of mRNA induction for gain or loss-of-signal activity can be used to understand regulation of transcription factor activity. To generalize the intended target to other relatable targets, this assay endpoint is annotated to the background measurement intended target family, where the subfamily is assay control.
A total of 1060 chemcials from the ToxCast library were tested in eight-point concentration-response experiments. Cell culture and cytotoxicity assays were conducted at Thermo Fisher Scientific's Custom Services facility (Madison, WI). A single lot of human HepaRG cells (Thermo Fisher Scientific, Frederick, MD) was used for the cell culture experiments. 96-well format collagen type I coated plates of human HepaRG cells were prepared using established methods. Briefly, cryopreserved HepaRG cells were thawed, plated at a density of approximately 100,000 cells/well in HepaRG Thaw, Plate, and General Purpose media (HPRG770, Thermo Fisher Scientific), and incubated for 48 hours. 0.5% DMSO was selected as vehicle control to balance the requisite need of DMSO in HepaRG cultures to maintain differentiation (for example, baseline metabolism, proportions of hepatocytes vs. cholangiocytes), while enabling further hepatic receptor pathway activation (for example, PXR and CAR) in response to chemical exposure. 48 hours after plating, the culture medium was replaced with HepaRG Serum-Free Incudtion Media. Cells were exposed to each test chemical in duplicate and maintained in CO2 incubators for another 48 hours. Chemical plates were thawed to room temperature and 200x concentrations of treatment groups were prepared. 8-point conentration-reponse curves were made with the highest exposure at 100 uM, followed by half-log dilutions, all in 0.5% DMSO. Each test plate contained variouse controls, induction positive controls (1mM phenobarbital), cytotoxicity positive controls ([…] aflatoxin B1), vehicle controls (0.5% DMSO), and total lysis controls (0.5% DMSO). Cell morphology images were taken using an Essen IncuCyte FLR automated microscope, with six 96-well plates imaged in about 24 minutes. Images were captured and exported and JPEG files. Spent culture media was transfered to black-well plates for the LDH assay, and remaining media was sorted at -80 C for later use. Cells were treated with RLT buffer and frozen until shipped for gene expression analysis. Total RNA was isolated from the cell suspension in 75 uL of Buffer RLT (Qiagen, Germantown, MD 20874) by Quintiles/Expression Analysis (Durham, NC) using a custom isolation procedure. Total RNA from each plate well was transferred to a preamplification plate. Fluidigm's 96.96 Dynamic ArrayTM (Fluidigm, Amsterdam, the Netherlands) technology was used for gene expression analyses by quantitative reverse transcription polymerase chain reaction (qRT-PCR, performed by Quintiles/Expression Analysis, Durham, NC)89. Standard TaqManTM Assays (Applied Biosystems/ThermoFisher Scientific, Foster City, CA) were used to assess the expression of 93 genes selected based on their selectivity and sensitivity to important hepatic receptors known to be modulated by environmental chemicals; importance in human hepatocyte functionality; and hepatotoxicity. Three "housekeeping" endogenous control genes were also included and used for normalization: actin beta (ACTB), Glyceraldehyde 3 phosphate dehydrogenase (GAPDH) and RNA Polymerase II Subunit A (POLR2A). qRT-PCR was conducted according to the manufacturer's protocol.

Structure (SMILES) | AC50 | outcome
CCOc1nc(C(Cl)(Cl)Cl)ns1 | 1.77 µM (active) | 
Cc1ccc(N=CN(C)C=Nc2ccc(C)cc2C)c(C)c1 |  | inactive
CCCCC(O)(Cn1cncn1)c1ccc(Cl)cc1Cl (stereo not given) | 68.4 µM (active) | 
CC1(C)CCC(=Cc2ccc(Cl)cc2)C1(O)Cn1cncn1 (stereo not given) |  | inactive
Clc1nc(Cl)nc(Nc2ccccc2Cl)n1 |  | inactive
CC(C)(C)C(=O)C(Oc1ccc(Cl)cc1)n1cncn1 (stereo not given) |  | inactive
N#CN=C1SCCN1Cc1ccc(Cl)nc1 |  | inactive
CS(=O)(=O)c1ccc(C(=O)C2C(=O)CCCC2=O)c([N+](=O)[O-])c1 |  | inactive
O=C1C2CC=CCC2C(=O)N1SC(Cl)(Cl)Cl (stereo not given) |  | inactive
CCN(CC)c1nc(C)cc(OP(=S)(OC)OC)n1 |  | inactive
Cc1c(COC(=O)[C@@H]2[C@H](/C=C(\Cl)C(F)(F)F)C2(C)C)cccc1-c1ccccc1 | 50 µM (active) | 
COCc1cnc(C2=NC(C)(C(C)C)C(=O)N2)c(C(=O)O)c1 (stereo not given) |  | inactive
N#Cc1c(Cl)cccc1Cl |  | inactive
CCCN(CC)CC1COC2(CCC(C(C)(C)C)CC2)O1 (stereo not given) |  | inactive
CC1(C)CON(Cc2ccccc2Cl)C1=O |  | inactive
CC(C)N1C(=O)c2ccccc2NS1(=O)=O |  | inactive
CCC(C)n1c(=O)[nH]c(C)c(Br)c1=O (stereo not given) | 35.5 µM (active) | 
CC(C)C1(C)N=C(c2ncccc2C(=O)O)NC1=O (stereo not given) |  | inactive
CC(C)Nc1nc(Cl)nc(NC(C)C)n1 | 24.8 µM (active) | 
Cc1cc(C)nc(Nc2ccccc2)n1 |  | inactive

Structure (SMILES) | AC50 | outcome
CC(C)N1C(=O)N(c2ccccc2)CSC1=NC(C)(C)C | 64.4 µM (active) | 
O=C(Nc1ccccc1-c1ccc(Cl)cc1)c1cccnc1Cl | 52.5 µM (active) | 
CNC(=O)N(C)c1nnc(C(C)(C)C)s1 |  | inactive
N#Cc1c[nH]cc1-c1cccc2c1OC(F)(F)O2 | 73.3 µM (active) | 
CCCC(=NOCC)C1=C(O)CC(CC(C)SCC)CC1=O (stereo not given) |  | inactive
Nc1cnn(-c2ccccc2)c(=O)c1Cl |  | inactive
C=C(C)CN(CC)c1c([N+](=O)[O-])cc(C(F)(F)F)cc1[N+](=O)[O-] |  | inactive
CN/C(=N\[N+](=O)[O-])NCc1cnc(Cl)s1 | 50 µM (active) | 
Cn1c(-c2ccccc2)cc(-c2ccccc2)[n+]1C | 39.5 µM (active) | 
Clc1cccc(C(Cl)(Cl)Cl)n1 |  | inactive
COCC(C)N(C(=O)CCl)c1c(C)csc1C (stereo not given) |  | inactive
CCN(CC)C(=O)C(C)Oc1cccc2ccccc12 (stereo not given) | 73.6 µM (active) | 
CCNP(=S)(OC)O/C(C)=C/C(=O)OC(C)C (stereo not given) |  | inactive
CCNC(=O)NC(=O)C(C#N)=NOC | 75.6 µM (active) | 
COC(=O)NC(=S)Nc1ccccc1NC(=S)NC(=O)OC |  | inactive
CCCCOCN(C(=O)CCl)c1c(CC)cccc1CC |  | inactive
CC1(C)C(C(=O)OC(C#N)c2cccc(Oc3ccccc3)c2)C1(C)C (stereo not given) |  | inactive
Cc1nc(N(C)C)nc(OC(=O)N(C)C)c1C |  | inactive
COP(=S)(OC)Oc1ccc([N+](=O)[O-])c(C)c1 |  | inactive
COc1cc(Cl)c(OC)cc1Cl |  | inactive
